# Experimental data taken from the supplement of paper PMC10338343.
# ± gives the standard deviation.
# Tested on: EfPiwi piRISC loaded with piRNA #1 (26 nt)
# Test: pre-steady-state target cleavage rate (min^-1); auxiliary factor: 500 nM Ephydatia muelleri Gtsf1; guide: piRNA #1 5'p-UGAGGUAGUAGGUUGUAUAGUAUCCA; MIWI and MILI are mouse PIWI proteins and EfPiwi is from a freshwater sponge; tags in brackets are library labels; higher = faster piRNA-guided slicing of the target
# Method: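 Cleave-'n-Seq: a library of target RNAs (target site in constant flanks) at […] was incubated with 1 nM active freshwater sponge Ephydatia fluviatilis Piwi piRISC (synthetic 5'-monophosphorylated piRNA guide) with or without 500 nM EmGtsf1 at 33 °C for 1 min to 16 h. Uncleaved targets were sequenced and the pooled three trials fitted to a burst-and-steady-state model to give the pre-steady-state cleavage rate (min^-1). Sequence is the target site only. Fits with R² ≤ 0 are excluded.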
row,Sequence,pre-steady-state target cleavage rate
1,GGAGAGGAAACUAAACAACCUACUACCUCA,0.00466 ± 0.0036
2,GGAGACCUAACUAUACAACCUACUACCUUA,0.0211 ± 0.0092
3,GGAGUGGAUAUCUAUACAACCUACUACCUCA,0.00883 ± 0.0052
4,GGAGACCAUACUAUAGAACCUACUACGUCA,0.00374 ± 0.0034
5,GGAGACGAUCACUAUACAACCUACUACCUCA,0.0768 ± 0.029
6,GGAGAGGAUACUAUACAACCAUACUACCUCA,0.00323 ± 0.0026
7,GGAGACCUAACUAUACAACCUACUACCUCU [g2:g21:cont:t1U],0.915 ± 0.29
8,GGAGAGGAUACUAUUCAACCUACUACCUGA,0.00319 ± 0.0018
9,GGAGACCAUACUAUACAUCCUACUACCACA,0.00302 ± 0.0024
10,GGAGACGAUACUAUACAACCUUCUUCCUCA,0.0037 ± 0.0019
11,GGAGACCAUACUAUACAACCUACUACCAGA,0.00458 ± 0.0019
12,GGAGACCAUACUAUACAACCCUACUACCUCA,0.00693 ± 0.0035
13,GGAGACCAUACAUUACAACCUACUACCUCA,0.0108 ± 0.0045
14,GGAGUGGAUACUAUACAACCUACUACCAGA,0.00419 ± 0.0019
15,GGAGAGCAUACUAUACUACCUACUACCUCA,0.00584 ± 0.0027
16,GGAGACGAUACCUAUACAACCUACUACCUCA,0.0601 ± 0.023
17,GGAGUGGAUAGUUUACAACCUACUACCUCA,0.00446 ± 0.0033
18,GGAGUGGGAUACUAUACAACCUACUACCUCA,0.143 ± 0.046
19,GGAGAGAGAUACUAUACAACCUACUACCUCA,0.159 ± 0.057
20,GGAGAGGAUACUAAACUACCUACUACCUCA,0.00323 ± 0.003

row,Sequence,pre-steady-state target cleavage rate
1,GGAGUGGAUACUAUACAACCUACAUACCUCA,0.00344 ± 0.0016
2,GGAGACGAUACUAUACAAGCAACUACCUCA,0.0046 ± 0.003
3,GGAGACGAUACUAUACAACCUAACUACCUCA,0.0045 ± 0.0021
4,GGAGUGGAUACGUAUACAACCUACUACCUCA,0.082 ± 0.03
5,GGAGUGCUUACUAUACAACCUACUACCUCA,0.0694 ± 0.025
6,GGAGUGGAUACUAUACAACCUAGUACCACA,0.0035 ± 0.0016
7,GGAGACGUUACUAUACAACCUACAACCUCA,0.00216 ± 0.0017
8,GGAGACGAUACUAUACAACCUAUACCUCA,0.00289 ± 0.0018
9,GGAGUGGAUACUAUACAACCUAGUUCCUCA,0.00239 ± 0.0021
10,GGAGACGAUACAAUACAACCUACUACCUCA,0.0117 ± 0.0044
11,GGAGAGGAGACUAUACAACCUACUACCUCA,0.0151 ± 0.0058
12,GGAGUGGAUACUAUACAAACUACUACCUCA,0.0127 ± 0.0051
13,GGAGACCUAUCCUAUACAACCUACUACCUCA,0.0903 ± 0.032
14,GGAGUGAUACUAUACAACCUACUACCUCA,0.186 ± 0.069
15,GGAGUGGAUACUAUACAACCUACUAGCUGA,0.00461 ± 0.0027
16,GGAGAGGAUAUUAUACAACCUACUACCUCA,0.0615 ± 0.023
17,GGAGUGGAUACUAUACAACCUACUACCUCG [g2:g26:cont:t1G],0.0718 ± 0.025
18,GGAGACCAUACUAUACAACCUAGCUACCUCA,0.00373 ± 0.0029
19,GGAGUGGAUACUAUACAACCAACUAGCUCA,0.00337 ± 0.0015
20,GGAGACGAUACUAUACAAGCUACUACCUGA,0.00333 ± 0.0015
